Source: PMC5540273 (PLoS ONE, 2017)

test system: PRKX
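Also: kd values determined as follow-up on hits from a single-replicate KINOMEscan panel screen.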

| Structure (SMILES) | Kd [nM] |
| --- | --- |
| Cc1ccc(NC(=O)Nc2cccc(Cl)c2)cc1-c1ccc(C(=O)Nc2ccncc2)cc1 [GSK1398468] | 7400 |
| CC1=C(C(=O)Nc2cc3cn[nH]c3cc2F)C(c2ccc(C(F)(F)F)cc2)CC(=O)N1 (stereo not drawn) [GSK429286] | 350 |
| CCn1c(-c2ccccn2)nc2cnccc21 [SB-736398] | > 10000 |

test system: RAF1

| Structure (SMILES) | Kd [nM] |
| --- | --- |
| Cc1ccc(NC(=O)Nc2cccc(Cl)c2)cc1-c1ccc(C(=O)Nc2ccncc2)cc1 [GSK1398468] | 180 |
| COC(=O)c1c(-c2ccccc2)c2cc(OC)ccc2c(=O)n1Cc1ccccc1 | 390 |
| Cc1ccc(NC(=O)Nc2cc(C(C)(C)C)nn2-c2ccccc2)cc1 [GSK1014915] | 270 |
| CN(C)CCN(C)C(=O)c1cc(-c2ccncc2)c(-c2ccc(Cl)c(O)c2)o1.Cl.Cl [SB-710397] | 650 |
| Cc1cccc(-c2nc(-c3ccc(S(C)(=O)=O)cc3)sc2-c2ccnc(NCCc3ccccc3)c2)c1 | 150 |
| Cc1cccc(-c2nc(C)cc(Nc3ccncc3)n2)n1 [GSK257997] | > 10000 |
| Cl.O=C(Nc1cccc(-c2nn3ncccc3c2-c2ccnc(Nc3cccnc3)n2)c1)c1c(F)cccc1F [GSK312879] | 430 |
| COC(=O)c1c(-c2ccccc2)c2cc(C(=O)O)ccc2c(=O)n1Cc1ccccc1 | 170 |
| CC(=O)Nc1nc2cnc(Nc3cc(NC(=O)c4cccc(CCC#N)c4)ccc3C)nc2s1 | > 10000 |
